Bioassay records: PubChem BioAssay, National Center for Advancing Translational Sciences (NCATS)
SMN2 splice up = enhancers of SMN2 splice variant expression. 2.8% of 210,000 active. Potency, µM (titrated, usually from 46.1 µM), without a hit: at the highest dose activity change, positive = activation, most hits filed as activators. HEK293 SMN2-luciferase splicing reporter, luminescence, 30-36 h; note: % of control where 0% means no effect; nearly all actives have a fitted effect of over 55% in size
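HEK293 cells carry an SMN2 […]–luciferase reporter in which exon 7 inclusion puts luciferase in frame. Cells were plated 10-12 h before compound addition, then incubated 30-36 h at 37C. ONE-Glo luminescence was read; sodium butyrate at 4.5 mM final served as control.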
Luc counter = blocks Kinase-Glo luciferase, a counter-screen artifact | Kinase-Glo luciferase, ATP luminescence, 8 min | Q27757 | AID 1379 | 0.28% of 200,000 active | Potency, µM (highest dose often 38.3 µM), for inactives: top-dose activity change, negative = inhibition, usual class: inhibitors; note: % is set by controls: 0 for no effect and ±100 for the full control effect; nearly all actives have a fitted effect of over 60% in size
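Kinase-Glo luciferase light output from ATP and luciferin was measured with 10 uM ATP, within the enzyme's linear range. Buffer: 50 mM imidazole pH 7.2, 50 mM KCl, 7 mM MgCl2, 0.01% Tween 20, 0.05% BSA; luminescence read after 8 min at ambient temperature.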
ELG1 genotox = induces genotoxicity in HEK293T cells with luciferase-tagged ELG1 | 1.3% of 330,000 active | HEK293T ELG1-luciferase reporter, luminescence, 16 h | Potency, µM (titrated, usually from 46 µM), for the others: top-dose activity change, positive = activation, hits mostly activators | AID 504466; note: % of control where 0% means no effect; nearly all actives have a fitted effect of over 60% in size
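Step 1: seed 2,000 HEK293T ELG1-luciferase cells per well. Step 2: add compound or DMSO, incubate 16 hr at 37 °C. Step 3: ONE-Glo, 30 min at room temperature, read luminescence.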
NPC1 prom act = activators of NPC1 promoter; AID 485313; Huh7 NPC1 promoter luciferase reporter, 24 h; 2.4% of 320,000 active; Potency, µM (highest dose often 9.22 µM), for the others: top-dose activation, actives largely listed as activators; note: % of control where 0% means no effect; nearly all actives have a fitted effect of over 60% in size
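Stable NPC1-promoter luciferase Huh7 line; cpd (DMSO) 24 h, 37 °C, 5% CO2; Amplite luciferase reagent 10 min RT; luminescence readout. qHTS format.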
Rab9 prom act = activators of Rab9 promoter; Huh7 Rab9 promoter-luciferase reporter, luminescence, 24 h; Potency, µM (series often up to 9.22 µM), inactives show top-dose activation, negative = inhibition, most hits filed as activators; 2.8% of 320,000 active; AID 485297; note: % of control where 0% means no effect; nearly all actives have a fitted effect of over 60% in size
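Huh7 reporter line, Rab9 promoter upstream of luciferase. Compound exposure 24 h at 37 °C in reduced-serum medium with 10% FBS. Read-out: luminescence.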
FLuc modulator = inhibits or activates purified firefly luciferase, miR-21 counter-screen. purified FLuc, Km substrates, luminescence inhibition. AID 588342. Potency, µM (titrated, usually from 57.5 µM), for the others: top-dose activity change, negative = inhibition, actives largely listed as inhibitors. P08659. 6.9% of 360,000 active;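 note: plate controls were vehicle for no effect and reference inhibitor for full effect; nearly all actives have a fitted effect of over 55% in size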
Target sequence (P08659 whole entry, looked up): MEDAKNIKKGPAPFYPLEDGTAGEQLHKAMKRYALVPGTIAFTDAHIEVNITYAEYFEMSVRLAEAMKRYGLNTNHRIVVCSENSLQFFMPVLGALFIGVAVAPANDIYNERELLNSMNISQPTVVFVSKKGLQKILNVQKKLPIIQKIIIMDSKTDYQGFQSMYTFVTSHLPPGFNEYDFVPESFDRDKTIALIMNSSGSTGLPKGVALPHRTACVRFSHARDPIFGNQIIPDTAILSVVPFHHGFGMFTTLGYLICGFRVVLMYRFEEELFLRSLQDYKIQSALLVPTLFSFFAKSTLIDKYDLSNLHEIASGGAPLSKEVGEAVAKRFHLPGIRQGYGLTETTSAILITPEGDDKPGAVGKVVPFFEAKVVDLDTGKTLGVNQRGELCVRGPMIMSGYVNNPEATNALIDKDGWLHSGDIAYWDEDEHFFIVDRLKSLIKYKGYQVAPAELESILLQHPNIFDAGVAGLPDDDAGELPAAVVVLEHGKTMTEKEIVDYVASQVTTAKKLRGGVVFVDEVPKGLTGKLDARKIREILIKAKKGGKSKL
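Purified P. pyralis luciferase, 10 nM final, with Km-level 10 uM D-luciferin and 10 uM ATP in 50 mM Tris acetate pH 7.5, 10 mM Mg acetate, 0.01% Tween-20, 0.05% BSA; 6-point qHTS titration about 60 µM downward; luminescence read.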
Numbers without * were called inactive; ? = inconclusive; . = not tested or not shown; [ ] = remark or other dose. Hits are enriched below; roughly 7.5% of the tested compounds scored in any of these assays. Calls come from the whole dose curve; as a rule, active = well fitted curve in the direction sought with a large enough effect; inconclusive = small, poorly fitted or top-dose-only effect, or another doubt; inactive = no such curve, though single readings can be large; an effect the other way counts as inactive or inconclusive. Potency is the fitted concentration of half-maximal effect.

SMILES	SMN2 splice up	Luc counter	ELG1 genotox	NPC1 prom act	Rab9 prom act	FLuc modulator
c1ccc(C2Nc3ccccc3C3OCCCC23)cc1 (stereo unspecified)	.	.	-3.2%	-1.1%	4.4%	0.5%
CCc1nn(CC(=O)N(CC)Cc2ccccc2)c(=O)c2cc3occc3n12	-3.0%	.	.	.	.	-7.9%
COc1ccc(C(=O)Nc2ccc(NC(=O)c3cccc(OC)c3)cn2)cc1	.	.	13.3%	4.6%	18.8%	0.5%
Cc1cc(C)c(NC(=O)C(C)n2nc(-c3ccc(C)c(C)c3)ccc2=O)c(C)c1 (stereo unspecified)	.	.	.	.	.	6.3%
CC1Cc2cc(S(=O)(=O)N3CCC(C(=O)NCc4ccco4)CC3)ccc2N1C(=O)C1CCC1 (stereo unspecified)	.	.	-2.1%	-2.7%	-11.6%	-1.6%
O=[N+]([O-])c1ccc2nc(/C=C/c3ccc(Cl)cc3)[nH]c2c1	20.8%	-1.0%	-0.6%	?	?	5.36µM*
O=S(=O)(c1ccccc1)n1ccc(-c2cnc(-c3ccccc3)s2)n1	46.3%	-7.1%	?	?	?	15.1µM*
Cc1ccc2ncccc2c1	14.2%	.	3.0%	13.7%	-4.2%	-1.8%
Cc1cc2oc(C(=O)Nc3nonc3C)c(C)c2cc1Cl	.	.	?	?	3.55µM*	-5.7%
O=C(c1cc(-c2ccccc2O)on1)N1CCOCC1	.	.	13µM*	?	?	12µM*
O=C(Cn1cnc(S(=O)(=O)N2CCCC2)c1)Nc1cccc(F)c1	.	.	-0.2%	-2.4%	5.7%	-2.0%
COc1cccc(C(=O)Nc2ccc(F)c(F)c2F)c1	?	-7.1%	?	?	?	16.9µM*
O=C(Nc1cccc(S(=O)(=O)N2CCCCCC2)c1)c1ccc2ccccc2n1	8.6%	-0.8%	-0.5%	11.6%	15.9%	?
O=C(N/N=C/c1cn(-c2cccs2)nc1-c1ccccc1)c1ccccc1Cl	20µM*	0.6%	5.1%	5.9%	-2.8%	12µM*
COC(=O)c1cc(NC(=O)Nc2cccc(Cl)c2)ccc1Cl	-6.8%	-0.1%	-10.3%	11.6%	8.6%	30.1µM*
COc1cc(NC(=O)c2cc(C)nc3c2c(C)nn3-c2ccccc2Cl)cc(OC)c1	-14.5%	.	.	.	.	6.3%
Cn1c(/C(C#N)=C/c2ccccc2Br)nc2ccccc21	4.5%	.	.	.	.	7.57µM*
CCCCOC1CC(c2ccc(OCc3ccc(OC)cc3)c(OC)c2)N(C)O1 (stereo unspecified)	-31.5%	-2.1%	-8.9%	0.6%	8.1%	?
COc1ccc(NC(=O)Cn2c(=O)n(-c3ccc(OC)cc3)c(=O)c3sc4ccccc4c32)cc1	?	.	.	.	.	-1.4%
CC1(C)CC(=O)c2cc(OCC(=O)O)ccc2O1	-5.0%	-7.3%	4.6%	-2.7%	1.6%	-0.5%
CC(=O)Nc1cccc(N=NN2CCCCC2)c1	0.4%	-0.2%	9.0%	7.3%	14.2%	16.9µM*
COc1ccc(-c2onc(C)c2C)cc1S(=O)(=O)Nc1cc(Cl)ccc1C	.	.	.	.	.	-16.7%
COc1cccc(C(=O)Nc2ccc(C(F)(F)F)n(C)c2=O)c1	.	?	?	2.82µM*	2.82µM*	6.01µM*
O=C(COC(=O)c1cccc(F)c1)Nc1ccc2c(c1)OCCO2	.	.	6.2%	3.3%	9.5%	1.9µM*
COc1ccc2c(c1)c(/C=N/Nc1ccc(C(=O)O)cc1)c(C)n2C	.	.	?	?	23.0%	4.78µM*
SMILES	SMN2 splice up	Luc counter	ELG1 genotox	NPC1 prom act	Rab9 prom act	FLuc modulator
CCOC(=O)N1CCN(C(=O)CSc2nc3c([nH]c4ccccc43)c(=O)n2CC)CC1	.	.	-9.4%	-5.5%	3.9%	5.9%
CC(C)NC(=O)N(C)C[C@H]1Oc2ccc(NC(=O)Nc3ccccc3)cc2C(=O)N([C@@H](C)CO)C[C@@H]1C	.	.	-1.6%	.	.	.
CN(C(=O)c1cc(-c2ccc3c(c2)OCO3)on1)c1ccccc1	.	.	18.3µM*	2.51µM*	2.51µM*	15.1µM*
COc1cccc(/C=N\NC(=O)Cn2nnc3ccccc32)c1O	.	-2.5%	?	-13.9%	-25.6%	16.9µM*
O=C(NC1=NCCS1)c1cc(-c2cccs2)nc2ccccc12	.	.	-9.9%	2.0%	0.5%	12µM*
Oc1ccc2ccccc2c1C1Nc2cccc3cccc(c23)N1	-1.2%	-2.7%	-11.4%	-0.2%	-0.9%	-2.5%
CC(C)CC(=O)N1CCN(c2ccc(NC(=O)c3ccco3)cc2)CC1	.	.	2.3%	0.4%	3.16µM*	0.3%
O=C(NCc1ccccc1)c1cccc(COc2cc(Cl)ccc2Cl)c1	12.6µM*	4.5%	?	2.51µM*	3.16µM*	?
Cc1c(C(=O)NCC(C)C)sc2nc(-c3ccc(F)cc3)cn12	18.4%	0.1%	?	?	2µM*	-12.1%
CN(CC(=O)NCCc1ccccc1)Cc1ccco1	.	.	20.6µM*	?	26.4%	?
Cc1cccc(CN2CCN([C@@H](c3ccccc3)c3ccc(Cl)cc3)CC2)c1	-12.8%[20.6 µM]	1.9%[17.1 µM]	.	.	.	.
Cc1nc2sc3c(c2c(=O)n1N)CCC3	18.8%	0.4%	5.8%	0.4%	1.4%	6.9%
CC(C)C(=O)Nc1cccc(-c2nc3ccccc3c(=O)o2)c1	-2.6%	0.5%	2.7%	-0.7%	0.7%	?
O=c1nc2ccccc2c2n1CC(CN1CCN(c3ccccc3)CC1)N2 (stereo unspecified)	-4.7%	.	.	.	.	.
Cc1cc(=O)oc2cc(OCCCC[n+]3ccccc3)ccc12	.	.	3.6%	-4.6%	-2.8%	-5.1%
CC(C)C(=O)Nc1nc2cc3c(cc2s1)OCCO3	.	.	?	0.891µM*	0.501µM*	2.39µM*
COc1cccc(-c2nnc(-c3ccc(C(F)(F)F)cc3)o2)c1	22.4µM*	-1.2%	?	?	?	?
Cc1csc(NC(=O)/C=C/c2ccc3c(c2)OCO3)n1	12.6µM*	-6.3%	2.91µM*	-1.0%	?	0.953µM*
Clc1cccc(-c2nnc(-c3ccccc3)o2)c1	12.6µM*	-24.6%	1.16µM*	1.41µM*	0.891µM*	1.51µM*
COc1cc(-c2cc(-c3ccccc3)nc(SCC(=O)Nc3nccs3)c2C#N)cc(OC)c1OC	-20.9%	-1.7%	3.4%	-3.0%	6.2%	1.9%
COC(=O)c1ccc(COc2cc(O)c3c(c2)OC(C)(C)CC3=O)cc1	-49.7%	2.4%	-0.2%	20.5%	?	15.1µM*
COc1ccccc1/C=C/C(=O)Nc1ccc(S(=O)(=O)Nc2cc(C)on2)cc1	.	.	14.4%	-0.8%	3.1%	23.9µM*
CC(C)(C)c1ccc(/C=C/C(=O)Nc2cccnc2)cc1	.	.	2.31µM*	2µM*	1.12µM*	2.69µM*
